According to PubChem BioAssay (NCI):
About 83,000 compounds went through this panel and 20% of them were active in at least one assay; those are over-represented in the sample as a whole.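 96-well plates, one dose, 48 hours. Percent growth reported; active if below 10.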 The source made the active and inactive calls.

How the values were obtained:
Experiment in all cases: NCI-60 one-dose screen, 48 h (100 = growth as untreated, 0 = no growth, -100 = all killed)
Conditions in all cases: 10 µM unless noted
DU-145 prostate = test system: DU-145 prostate
K-562 leukemia = test system: K-562 leukemia
MALME-3M melanoma = test system: MALME-3M melanoma
MDA-MB-231 breast = test system: MDA-MB-231 breast
RXF 393 renal = test system: RXF 393 renal
SF-268 CNS = test system: SF-268 CNS
SF-295 CNS = test system: SF-295 CNS
SF-539 CNS = test system: SF-539 CNS
UACC-257 melanoma = test system: UACC-257 melanoma
M14 melanoma = test system: M14 melanoma

Measured: growth

CCCN=C1NC(=O)/C(=C/c2nc(-c3ccc(OC)cc3)n3ccccc23)S1
inactive: DU-145 prostate 38.9% | K-562 leukemia 91.6% | MALME-3M melanoma 95.3% | MDA-MB-231 breast 55.9% | RXF 393 renal 54.6% | SF-268 CNS 76.2% | SF-295 CNS 124% | SF-539 CNS 95.4% | UACC-257 melanoma 110%

CCCCCCCCCCCCNC(=O)[C@H]1CSC(c2ccsc2)N1 (stereo not given in full)
active: DU-145 prostate -85.8% | K-562 leukemia -57% | MALME-3M melanoma -69.9% | MDA-MB-231 breast -80.5% | RXF 393 renal -93.2% | SF-268 CNS -77.1% | SF-295 CNS -29.9% | SF-539 CNS -89.2% | UACC-257 melanoma -87.2% | M14 melanoma -77.5%

O=c1ccn(-c2ncnc3nc[nH]c23)cc1
active: UACC-257 melanoma 3.23%
inactive: DU-145 prostate 101% | K-562 leukemia 89.9% | MALME-3M melanoma 68.8% | MDA-MB-231 breast 101% | RXF 393 renal 79.6% | SF-268 CNS 95.2% | SF-295 CNS 115% | SF-539 CNS 96.4%

N=C(N)c1ccc(-c2ccc(-c3ccc4ccccc4c3)s2)cc1
inactive: DU-145 prostate 99.6% | MALME-3M melanoma 105% | MDA-MB-231 breast 95.4% | RXF 393 renal 61.6% | SF-268 CNS 94.7% | SF-295 CNS 102% | SF-539 CNS 97% | UACC-257 melanoma 106% | M14 melanoma 99.6%
active: K-562 leukemia 1.51%

Cc1ccc(-c2cc3nc(C(Cl)Cl)nc(-c4ccccc4C)n3n2)cc1
inactive: DU-145 prostate 46.9% | K-562 leukemia 17.9% | MALME-3M melanoma 72.8% | MDA-MB-231 breast 66.8% | RXF 393 renal 22.8% | SF-268 CNS 92.6% | SF-295 CNS 77.3% | SF-539 CNS 86.5% | UACC-257 melanoma 101% | M14 melanoma 93.8%

CC(C)(C)n1cc(-c2ccnc(NCCNS(=O)(=O)c3ccc(Cl)cc3)c2)c(-c2cccc(O)c2)n1
active: K-562 leukemia 6.91%
inactive: DU-145 prostate 80.6% | MALME-3M melanoma 64.4% | MDA-MB-231 breast 56.6% | RXF 393 renal 64.3% | SF-268 CNS 54.7% | SF-295 CNS 54.4% | SF-539 CNS 68.1% | UACC-257 melanoma 64.8% | M14 melanoma 62.8%

COc1ccc(/C=C(\C#N)c2cc(OC)c3c(c2)OCO3)cc1
inactive: MALME-3M melanoma 54.2% | MDA-MB-231 breast 10.4% | RXF 393 renal 21.4% | SF-268 CNS 26.9% | UACC-257 melanoma 84%
active: DU-145 prostate -12.7% | K-562 leukemia 9.08% | SF-295 CNS 4.91% | SF-539 CNS 4.3%

COc1cc(C(=O)/C=C/c2c(C)n([O-])c3ccc(C(F)(F)F)cc3[n+]2=O)cc(OC)c1OC
inactive: DU-145 prostate 91.3% | K-562 leukemia 52.9% | MALME-3M melanoma 106% | MDA-MB-231 breast 99.6% | SF-268 CNS 96.1% | SF-295 CNS 105% | SF-539 CNS 96.5% | UACC-257 melanoma 74.2% | M14 melanoma 88.9%
active: RXF 393 renal -35.4%

COc1ccc(C2=C(c3cc(OC)c(OC)c(OC)c3)C(=O)CC2)cc1
inactive: K-562 leukemia 20.5% | MALME-3M melanoma 35.3% | MDA-MB-231 breast 17.2% | SF-268 CNS 33% | UACC-257 melanoma 65.4%
active: DU-145 prostate -19.3% | RXF 393 renal 1.23% | SF-295 CNS 9.47% | SF-539 CNS 0.222% | M14 melanoma 2.99%

CCCCOc1ccc(/C=C2/SC(N3CCCC3)=NC2=O)cc1
inactive: DU-145 prostate 80.9% | K-562 leukemia 82% | MALME-3M melanoma 97.9% | MDA-MB-231 breast 95.6% | RXF 393 renal 90.9% | SF-268 CNS 98.7% | SF-295 CNS 93.8% | SF-539 CNS 87.9% | UACC-257 melanoma 102%

CCOC(=O)CN1/C(=N/c2sc3c(c2C(=O)OCC)CCN(C(=O)OCC)C3)SC(=O)/C1=C\C(=O)OC
inactive: DU-145 prostate 104% | K-562 leukemia 64.2% | MALME-3M melanoma 101% | MDA-MB-231 breast 89.2% | RXF 393 renal 90.9% | SF-268 CNS 90.8% | SF-295 CNS 98% | SF-539 CNS 93.9% | UACC-257 melanoma 92.8% | M14 melanoma 95%

COc1cc(C(=O)/C=C/c2ccc3nc(-c4cc(F)cc(F)c4)sc3c2)cc(OC)c1OC
inactive: DU-145 prostate 112% | K-562 leukemia 100% | MALME-3M melanoma 86.6% | MDA-MB-231 breast 84.2% | RXF 393 renal 110% | SF-268 CNS 97.3% | SF-295 CNS 94.2% | SF-539 CNS 92.4% | UACC-257 melanoma 103% | M14 melanoma 97.1%

COc1ccc(-c2nc(SCCC(C)C)nc(Nc3ccc(F)c(Cl)c3)c2C#N)cc1
inactive: DU-145 prostate 97.7% | K-562 leukemia 56.2% | MALME-3M melanoma 84.2% | MDA-MB-231 breast 100% | RXF 393 renal 101% | SF-268 CNS 83% | SF-295 CNS 78% | SF-539 CNS 70.3% | UACC-257 melanoma 103% | M14 melanoma 95%

COc1cc(/C=C/C(=O)c2c(C)nc3ccccc3c2C)ccc1OCCCCOc1cc2c(cc1OC)C(=O)N1CCC[C@H]1C=N2
active: DU-145 prostate -100% | K-562 leukemia -55.5% | MALME-3M melanoma -81.3% | MDA-MB-231 breast -65.9% | RXF 393 renal -92.6% | SF-268 CNS -35.6% | SF-295 CNS -48.9% | SF-539 CNS -90.6% | UACC-257 melanoma -88%
